Source: PubChem BioAssay
NadD block – blocks S. aureus nicotinate mononucleotide adenylyltransferase. purified NadD enzyme, colorimetric absorbance read-out. inhibition, % at 20 µM. actives 0.78% (n = 360,000); in the data active = inhibition above about 26%
GRIN3A LBD mod – modulators (binders) of human NR3A ligand-binding domain; NR3A LBD differential scanning fluorimetry, Tm shift; 0% = protein alone, 100% = glycine-bound protein; Tm shift relative to glycine control, % at 25 µM; actives 2.5% (n = 340,000); AID 1259313;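 active = melting temperature shift of at least 10% of the positive control shift, at one fixed dose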
rCAG RNA binder – r(CAG) repeat RNA binding | TO-PRO-1 dye displacement fluorescence | inhibition, % at 3 µM | actives 1.3% (n = 370,000) | AID 651821;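 active = inhibition above the plate cutoff, the mean of all test compounds on that plate plus 3 SD, cut at about 35% in these data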;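 also: 0% = DMSO alone and 100% = 100 µM mitoxantrone as full dye displacement; higher means more dye released from RNA so lower well fluorescence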
FAS TE block – inhibitors of human fatty acid synthase thioesterase domain; AID 602261; recombinant FAS-TE, OMFH fluorogenic substrate, fluorescence endpoint; actives 0.67% (n = 360,000); inhibition, % at 15 µM;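 active = compounds whose normalised, plate-corrected inhibition of enzyme fluorescence in the single-dose primary screen is 50% or more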;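 also: 0% = DMSO with enzyme and 100% = substrate without enzyme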
Target sequence (P49327 whole entry, looked up, the tested form may be a part): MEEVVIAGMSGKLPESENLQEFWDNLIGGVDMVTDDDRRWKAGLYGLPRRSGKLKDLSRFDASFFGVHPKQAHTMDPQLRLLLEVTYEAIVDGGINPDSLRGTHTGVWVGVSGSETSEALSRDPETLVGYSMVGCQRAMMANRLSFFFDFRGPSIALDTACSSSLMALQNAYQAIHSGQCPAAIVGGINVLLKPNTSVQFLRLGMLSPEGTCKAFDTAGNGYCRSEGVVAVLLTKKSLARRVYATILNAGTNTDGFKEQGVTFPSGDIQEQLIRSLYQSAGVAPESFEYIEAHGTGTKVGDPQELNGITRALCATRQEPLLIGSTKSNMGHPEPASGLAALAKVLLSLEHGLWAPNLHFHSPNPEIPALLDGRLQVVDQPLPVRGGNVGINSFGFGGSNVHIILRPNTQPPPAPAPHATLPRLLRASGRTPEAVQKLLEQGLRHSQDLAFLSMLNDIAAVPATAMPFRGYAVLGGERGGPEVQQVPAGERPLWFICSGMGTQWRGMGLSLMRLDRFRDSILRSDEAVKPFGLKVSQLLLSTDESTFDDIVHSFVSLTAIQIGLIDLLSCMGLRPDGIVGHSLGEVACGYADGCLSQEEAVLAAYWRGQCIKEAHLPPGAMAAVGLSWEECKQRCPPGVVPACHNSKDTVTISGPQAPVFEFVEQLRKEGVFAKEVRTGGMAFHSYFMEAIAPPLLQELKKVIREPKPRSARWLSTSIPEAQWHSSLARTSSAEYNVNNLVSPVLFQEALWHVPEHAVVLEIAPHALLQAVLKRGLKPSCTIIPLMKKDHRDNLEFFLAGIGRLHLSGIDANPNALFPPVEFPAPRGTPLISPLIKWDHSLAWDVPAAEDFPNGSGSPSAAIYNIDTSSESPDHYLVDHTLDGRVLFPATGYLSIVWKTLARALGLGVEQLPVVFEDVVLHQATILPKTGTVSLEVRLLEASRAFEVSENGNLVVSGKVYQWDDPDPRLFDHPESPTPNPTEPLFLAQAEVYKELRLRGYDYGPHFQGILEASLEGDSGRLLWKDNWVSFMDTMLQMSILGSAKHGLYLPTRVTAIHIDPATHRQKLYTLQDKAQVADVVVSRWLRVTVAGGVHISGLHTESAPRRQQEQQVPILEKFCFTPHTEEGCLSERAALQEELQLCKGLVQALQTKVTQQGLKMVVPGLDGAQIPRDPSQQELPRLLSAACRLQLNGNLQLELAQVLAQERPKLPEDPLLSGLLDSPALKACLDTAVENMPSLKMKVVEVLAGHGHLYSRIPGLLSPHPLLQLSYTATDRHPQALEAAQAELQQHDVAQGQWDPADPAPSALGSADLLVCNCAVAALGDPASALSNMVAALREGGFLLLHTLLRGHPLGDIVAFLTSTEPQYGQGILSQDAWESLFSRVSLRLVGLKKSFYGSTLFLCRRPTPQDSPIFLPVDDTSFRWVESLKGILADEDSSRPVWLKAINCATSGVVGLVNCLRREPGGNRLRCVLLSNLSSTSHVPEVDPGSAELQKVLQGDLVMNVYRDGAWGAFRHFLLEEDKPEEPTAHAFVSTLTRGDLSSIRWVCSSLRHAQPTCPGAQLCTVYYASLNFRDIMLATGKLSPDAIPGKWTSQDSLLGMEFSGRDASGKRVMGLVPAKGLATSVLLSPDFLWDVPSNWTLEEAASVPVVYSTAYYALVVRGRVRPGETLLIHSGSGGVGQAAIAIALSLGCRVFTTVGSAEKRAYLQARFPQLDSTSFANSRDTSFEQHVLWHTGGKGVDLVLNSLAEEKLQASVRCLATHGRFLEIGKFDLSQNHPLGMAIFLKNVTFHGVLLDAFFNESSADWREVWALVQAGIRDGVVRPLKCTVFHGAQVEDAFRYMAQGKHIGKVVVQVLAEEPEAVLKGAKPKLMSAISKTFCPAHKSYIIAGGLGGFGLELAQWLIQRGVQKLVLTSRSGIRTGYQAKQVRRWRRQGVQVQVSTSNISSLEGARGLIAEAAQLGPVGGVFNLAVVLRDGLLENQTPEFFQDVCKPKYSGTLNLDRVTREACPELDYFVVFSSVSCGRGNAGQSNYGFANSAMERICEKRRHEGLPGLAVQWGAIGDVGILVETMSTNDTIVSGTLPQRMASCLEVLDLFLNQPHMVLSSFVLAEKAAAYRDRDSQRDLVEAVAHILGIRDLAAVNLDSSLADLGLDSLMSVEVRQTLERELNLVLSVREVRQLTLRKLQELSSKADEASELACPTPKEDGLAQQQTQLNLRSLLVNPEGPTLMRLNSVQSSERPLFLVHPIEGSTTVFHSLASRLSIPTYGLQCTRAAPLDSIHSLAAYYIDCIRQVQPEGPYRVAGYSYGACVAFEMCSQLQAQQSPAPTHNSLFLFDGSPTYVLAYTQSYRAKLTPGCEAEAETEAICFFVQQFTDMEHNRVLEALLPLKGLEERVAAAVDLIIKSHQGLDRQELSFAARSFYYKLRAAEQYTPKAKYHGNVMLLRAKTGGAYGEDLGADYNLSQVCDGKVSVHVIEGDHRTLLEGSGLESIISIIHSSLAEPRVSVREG
rCAG bind conf – r(CAG) RNA repeat binding, confirmation; shares compounds with rCAG RNA binder; TO-PRO-1 dye displacement fluorescence; inhibition, % at 3 µM; actives 70% (n = 4,300);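 active = inhibition above a per-plate cutoff, the mean inhibition of sample wells plus 3 SD, cut at about 35% in these data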;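 also: loss of TO-PRO-1 fluorescence as compound displaces dye from 1x1 AA loop RNA; 0% = DMSO only wells and 100% = 100 µM mitoxantrone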
dCAG dye counter – disrupts DNA CAG TO-PRO-1 complex, flagging rCAG hits; shares compounds with rCAG RNA binder; d(CAG) DNA oligo TO-PRO-1 dye displacement, fluorescence; inhibition, % at 3 µM; actives 94% (n = 4,300);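 active = inhibition above its plate's cutoff, the mean test-well inhibition plus 3 SD, cut at about 4.8% in these data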;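 also: 0% = DNA dye mix with DMSO and 100% = 100 µM mitoxantrone; hits displace the dye from DNA and so lower well fluorescence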
dCAG dye DR – DNA CAG dye complex inhibition, dose response counter-screen; shares compounds with rCAG RNA binder; DNA CAG/GTC duplex TO-PRO-1 dye displacement fluorescence; IC50, µM; actives 20% (n = 250); AID 686960; in the data active = IC50 below about 10 µM
* hit, by the source's call; i = inactive; / = no result given. Compounds with a hit are over-represented: about 4.3% of the library has one in this group of screens.

SMILES	NadD block	GRIN3A LBD mod	rCAG RNA binder	FAS TE block	rCAG bind conf	dCAG dye counter	others
O=C(Nc1cccc(Cl)c1)Nc1nnc(-c2ccncc2)s1	24	27*	66*	4	45*	22*
Cc1ccc(C(=O)Nc2scc(-c3ccccc3)c2C(=O)O)cc1	-1	-2	51*	-3	34	8.8*
CC(=O)N(\C=C/C=C/C=C1\Sc2ccccc2C1=O)c1ccccc1	19	-4	45*	-10	14	11*
Cc1cc(C)cc(CC(=O)N2CCC2(C)C(=O)NS(=O)(=O)c2ccc(C(C)(C)C)cc2)c1 (configuration not stated)	0	/	58*	-9	50*	15*
COCCCN1C(=O)[C@H](CC(=O)NCCCN2CCCC2=O)[C@]2(C(=O)OC)CCCCC=C12	/	/	1	/	/	/
Cc1ccc(S(=O)(=O)N(CC(=O)Nc2ccccc2C(=O)O)c2cccc(Cl)c2C)cc1	6	4	78*	21	82*	52*
Cc1noc(NS(=O)(=O)c2ccc(NC(=O)CSc3nc4c(cc3C#N)CCCC4)cc2)c1C	7	-4	41*	-2	33	11*
N#C/C(=C\c1ccccc1OCc1ccc(C(=O)O)cc1)C(=O)Nc1ccc(O)cc1	2	-11	44*	12	34	10*
COc1ccc(NC(=O)CN(C)C(=O)CN2C(=O)NC3(CCCCC3)C2=O)cc1	-3	1	13	-4	/	/
CC(C)CN1C(=O)C[C@]2(C(=O)N(C)c3ccc(NS(=O)(=O)c4ccc(F)cc4)cc32)C1c1ccccc1 (some centres not stated)	/	/	2	/	/	/
CCCCCCCCNC(=O)C1CSCCS(=O)(=O)N1Cc1ccc(F)cc1 (configuration not stated)	/	/	-1	/	/	/
COc1ccc(OC)c(NC(=O)CSc2ncnc3sc(C)cc23)c1	16	-4	72*	1	64*	34*
CCn1c(Cc2cccs2)nnc1SCC(=O)c1ccc(Cl)cc1	/	/	3	/	/	/
Cc1noc(NS(=O)(=O)c2ccc(N/C=C\C(=O)c3ccc(F)cc3)cc2)c1C	1	-12	36*	-3	43*	7.9*
CCOc1ccc(Nc2ccc(N)c(S(=O)(=O)O)c2)cc1	10	-1	55*	2	52*	18*
COc1cc(C(=O)Nc2c(C(=O)O)[nH]c3ccc(C)cc23)cc(OC)c1OC	-1	-2	54*	-5	27	5.3*
O=C(Nc1cccc(C(F)(F)F)c1)c1cccc(NS(=O)(=O)c2ccc(O)c(C(=O)O)c2)c1	0	32*	79*	11	62*	24*
Cc1ccc(CNC(=O)c2ccc(N(C)C)cc2)cc1	-1	-1	-3	0	/	/
N#C/C(=N\Nc1ccc(Cl)cc1)C(=O)c1ccccc1	1	7	59*	2	58*	14*
Nc1ccc2nc(-c3cccnc3)[nH]c2c1	-6	0	-1	-9	/	/
COc1cccc(C(=O)n2ccc3ccc(-c4ccc5ccn(Cc6ccc(C#N)cc6)c5c4)cc32)c1	/	/	24	/	/	/
CCCCNC(=O)C[C@H]1C[C@@]2(C(=O)OC)C(=C[C@H](C(C)(C)C)O[C@@H]2C)N(Cc2ccco2)C1=O	/	/	2	/	/	/
Cc1ccc(NC(=O)Nc2nnc(-c3ccncc3)s2)cc1C	6	9	60*	2	49*	17*
CCCCNc1cccc2c1S(=O)(=O)N[C@H](C)CO2	/	/	1	/	/	/
O=C(Nc1ccc(F)c(Cl)c1)C1Cc2c(-c3cccc(F)c3)ccnc2O1 (configuration not stated)	1	/	2	40	/	/
SMILES	NadD block	GRIN3A LBD mod	rCAG RNA binder	FAS TE block	rCAG bind conf	dCAG dye counter	others
CCSc1nnc(NC(=O)c2cccc(S(=O)(=O)N(C)c3ccccc3)c2)s1	5	-20	6	-2	/	/
O=C(NCC1CCCCC1)c1cc([N+](=O)[O-])ccc1N1CCOCC1	-4	-2	-5	37	/	/
CCCCCCCCN1C(=O)[C@@H](CC(=O)NCc2ccccc2)C[C@@]2(C(=O)OC)C1=C[C@H](C(C)C)O[C@@H]2C1CC1	/	/	11	/	/	/
CCn1c(O)c(/C=C2\C=NN=C2c2ccccc2)sc1=S	1	-2	10	-49	/	/
CC(C)(C)c1ccc(CC(=O)N2CCC2(C)C(=O)NS(=O)(=O)c2cccc(Cl)c2)cc1 (configuration not stated)	3	/	55*	-3	49*	16*
Oc1ccc(/C=N/NC(=S)Nc2cccnc2)c(O)c1O	21	2	44*	-13	39*	15*
Cc1noc(NS(=O)(=O)c2ccc(NC(=O)c3ccccc3NS(=O)(=O)c3ccc(F)c(F)c3)cc2)c1C	3	8	76*	-6	69*	30*
FC(F)(F)Oc1ccc(Cn2ccc3ccc(-c4ccc5ccn(Cc6ccc(OC(F)(F)F)cc6)c5c4)cc32)cc1	/	/	10	/	/	/
O=C(CN1C(=O)/C(=C2/SC(=S)N(CCS(=O)(=O)O)C2=O)c2ccccc21)Nc1cccc(C(F)(F)F)c1	34*	8	91*	5	94*	78*
O=C(Nc1cccc(-c2nc3ccccc3c(=O)o2)c1)c1ccccc1	-5	-6	36*	28	7	2
CCc1nnc(NS(=O)(=O)c2ccc(NC(=O)c3cccc(Br)c3)cc2)s1	1	-8	73*	0	53*	19*
COC[C@@H]1CCCN1c1ccc2c(c1)O[C@H]1CCN(C1)S2(=O)=O	/	/	0	/	/	/
CCOc1cc(CCNC(=O)c2cc3ccsc3n2C)ccc1OC	/	/	1	/	/	/
CCOC(=O)C1=C(O)/C(=C/c2ccc(-c3ccccc3C(=O)O)o2)SC1=Nc1ccc(OC)cc1	20	1	38*	2	80*	38*
Cc1ccc(S(=O)(=O)CCC(=O)OCC(=O)NCCc2ccc(F)cc2)cc1	-3	0	-5	-1	/	/
Cn1cc(C(=O)c2ccc(Cl)cc2Cl)cc1C(=O)N/N=C(\N)COc1ccccc1	-2	-2	9	2	/	/
CCOC(=O)C(C)(C)CC#CCN(CC#Cc1ccccc1)S(=O)(=O)c1ccc(C)cc1	/	/	9	/	/	/
CC(C)C[C@H]1CNC(=S)N1C[C@H]1CCCN1C[C@H](Cc1ccccc1)N1C[C@H](Cc2ccc(O)cc2)N(CCc2ccccc2)C1=S	26	/	12	-100	/	/
O=C(NCc1ccc(C(F)(F)F)cc1)C1CC(c2ccc(C(F)(F)F)cc2)=NO1 (configuration not stated)	-3	-6	-5	17	/	/
CC(C)(C)OC(=O)NCc1ccccc1/C=C/S(=O)(=O)NC1CCCC1	/	/	1	/	/	/
COc1cc(C(=O)N2C[C@@H]3CCC[C@H]2C3)ccc1OC1CCN(C(C)=O)CC1	-3	1	-7	-6	/	/
